This passage reports growth results from PubChem BioAssay (NCI).

Some test systems named below: SK-MEL-2 melanoma; SN12C renal; UO-31 renal; TK-10 renal; CAKI-1 renal; CCRF-CEM leukemia; MOLT-4 leukemia; ACHN renal; A498 renal.
Common to all, as to experiment: NCI-60 one-dose screen, 48 h (100 = growth as untreated, 0 = no growth, -100 = all killed)
What all share (conditions): 10 µM unless noted

Compounds without any hit were thinned out: in the full panel of roughly 83,000, 20% have a hit.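 Activity criterion: percent growth below 10, measured after cells in 96-well plates were exposed to a single compound concentration for 48 hours.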 Unmarked numbers belong to inactive results. The source made the active and inactive calls.

With `COc1ccc(/C=N/NC(=O)c2cnn(CC(O)Cc3ccccc3)c2N)cc1OC1CCCC1` (stereo not given), the growth in the test with SK-MEL-2 melanoma is 108%; in the test with SN12C renal, 95.4%; in the test on UO-31 renal, 92.1%; in the test with TK-10 renal, 99.4%; in the test on CAKI-1 renal, 77.9%; in the test with CCRF-CEM leukemia, 70.9%. In addition, in the test with MOLT-4 leukemia, the growth is 66.6%.

For `COC(=O)[C@@H]1CCCN1C(=O)[C@@H]1CCCN1C(=O)[C@@H](Cc1c[nH]c2ccccc12)NC(=S)Nc1cc(C(F)(F)F)cc(C(F)(F)F)c1`, the growth in the test on SK-MEL-2 melanoma was 39.9%; with SN12C renal, 65.7%; in the test with UO-31 renal, 41.4%; in the test on TK-10 renal it was 83.5%; in the test on ACHN renal, 61.9%; in the test on A498 renal, 99.6%. In addition, the growth in the test with CCRF-CEM leukemia was 19.9%; with MOLT-4 leukemia, 22.3%.

Turning to `Cc1nc2cc(Nc3nc(Nc4ccc(F)cc4)nc(N4CCN(C)CC4)n3)ccc2n1Cc1ccccc1`, the growth is -20.5% (active) in the test on SK-MEL-2 melanoma; 34.9% in the test with SN12C renal; -29% (active) in the test with UO-31 renal; -12.1% (active) with TK-10 renal; 18.6% with CAKI-1 renal; 29.2% in the test on A498 renal. The values for the growth in the test on CCRF-CEM leukemia and in the test with MOLT-4 leukemia were -7.07% (active) and 1.11% (active), respectively.

In the case of `Cc1c(C)n(CC(O)CNC2CCCCC2C)c2ccccc12` (stereo not given), the growth with SK-MEL-2 melanoma was -49.9% (active); in the test on SN12C renal, -41.9% (active); in the test on UO-31 renal, -87.5% (active); in the test with TK-10 renal, -76.3% (active); with ACHN renal it was -41.3% (active); with A498 renal, 63.3%. Further, the growth in the test with CCRF-CEM leukemia is -9.05% (active); in the test with MOLT-4 leukemia, 4.33% (active).

In the case of `O=C1C2CC3C(CC2C(=O)[N]1[Sn]([c]1ccccc1)([c]1ccccc1)[c]1ccccc1)C1(Cl)C(Cl)=C(Cl)C3(Cl)C1(Cl)Cl` (stereo not given), the growth with SK-MEL-2 melanoma was -93.5% (active); in the test with SN12C renal, -87.3% (active); with UO-31 renal, -98.3% (active); in the test on TK-10 renal, -100% (active); in the test on ACHN renal it was -99.8% (active); with A498 renal, -95.5% (active). Moreover, the growth was -43.3% (active) with CCRF-CEM leukemia and -46.1% (active) in the test on MOLT-4 leukemia.

For the molecule `CCCOC(=O)c1ccc2c(c1)[N+](=O)C(C(=O)c1ccccc1)=C(C(F)(F)F)[N+]2=O`, the growth in the test with SK-MEL-2 melanoma was -87.6% (active); in the test with SN12C renal it was -92.3% (active); in the test on UO-31 renal it was -89% (active); in the test on TK-10 renal it was -99.1% (active); with ACHN renal, -91.8% (active); in the test on A498 renal, -90.9% (active). Besides, the figures for the growth with CCRF-CEM leukemia and in the test on MOLT-4 leukemia were -64.4% (active) and -63.3% (active), respectively.

Regarding `CCSc1nnc2c3cc(Br)ccc3n(C)c2n1`, the growth in the test on SK-MEL-2 melanoma is 97.8%; in the test with SN12C renal, 102%; in the test with UO-31 renal, 63.3%; in the test on ACHN renal, 90.8%; in the test with CAKI-1 renal it was 80.9%; in the test with A498 renal it was 91.5%. The growth with CCRF-CEM leukemia was 102%; in the test on MOLT-4 leukemia it was 107%.

For `COc1ccc(OC2=C(C#N)C(=N)N3c4ccccc4Sc4ccccc4C3N2)cc1` (stereo not given), the growth in the test on SK-MEL-2 melanoma is 130%; in the test with SN12C renal it was 94.3%; in the test with UO-31 renal, 59.5%; with TK-10 renal it was 120%; with ACHN renal, 83.3%; in the test on CCRF-CEM leukemia, 80.9%. Further, the growth in the test with MOLT-4 leukemia was 139%.

For the molecule `Cc1ccc2c(N/N=C\c3ccco3)cc(C)nc2n1`, the growth was 114% in the test with SK-MEL-2 melanoma; 77.2% in the test on SN12C renal; 35.1% with UO-31 renal; 93.8% with TK-10 renal; 66% in the test with CAKI-1 renal; 50.3% with A498 renal. The growth in the test on CCRF-CEM leukemia is 5.24% (active); in the test with MOLT-4 leukemia, 37%.

Take `O=S(=O)(Nc1ccccc1Cl)c1ccc(-c2cnc(C3CC3)o2)cc1`: the growth in the test on SK-MEL-2 melanoma was 39%; with SN12C renal, 48.3%; in the test on UO-31 renal, 49.8%; with TK-10 renal it was 61.9%; in the test with ACHN renal, 49.8%; in the test on CAKI-1 renal, 38.1%. Besides, the growth with CCRF-CEM leukemia is 17.4%; in the test on MOLT-4 leukemia it was 40.9%.

Turning to `COc1ccc(-c2c(-c3cc4c(c(OC)c3OC)OCO4)noc2N)cc1`, the growth was 63% in the test on SK-MEL-2 melanoma; 44.4% in the test with SN12C renal; 57.4% in the test on UO-31 renal; 66.3% with TK-10 renal; 37.6% in the test with CAKI-1 renal; 35.8% in the test with A498 renal. In addition, the growth with CCRF-CEM leukemia was 11.7%; with MOLT-4 leukemia, 36.6%.

As for `CCCCC1COc2cccc3c(SCC(=O)N(C)c4cccc5ccccc45)cc[n+]1c23` (stereo not given), the growth in the test with SK-MEL-2 melanoma is 102%; in the test with SN12C renal it was 98.7%; in the test on UO-31 renal, 94.1%; in the test on TK-10 renal it was 96.2%; with ACHN renal it was 104%; in the test with CCRF-CEM leukemia, 99.8%. The growth in the test on MOLT-4 leukemia is 102%.

On to `C[C@@H](Oc1cc(-c2cnn(C3CC4(CCNCC4)C3)c2)cnc1N)c1c(F)ccc(Cl)c1Cl`, for which the growth was -65.5% (active) with SK-MEL-2 melanoma; 22% in the test with SN12C renal; 13.8% with UO-31 renal; 28.2% in the test on ACHN renal; 60.9% with CAKI-1 renal; -6.38% (active) with A498 renal. Also, the results for the growth in the test on CCRF-CEM leukemia and with MOLT-4 leukemia were -19.6% (active) and -33% (active), respectively.

Consider `CN([N-]C(=O)CC(=O)[N-]N(C)C(=S)c1ccccc1)C(=S)c1ccccc1.[Cu+2]`, for which the growth was -90.2% (active) with SK-MEL-2 melanoma; -97.9% (active) in the test on SN12C renal; -97.5% (active) in the test with UO-31 renal; -99.1% (active) in the test on TK-10 renal; -50.6% (active) in the test on ACHN renal; -93.9% (active) in the test with A498 renal. For the same molecule, the growth with CCRF-CEM leukemia is -19.7% (active); with MOLT-4 leukemia, -36.2% (active).

Consider `COc1ccc(S(=O)(=O)ON=C2C=C(C)C(=O)C(C)=C2)cc1`, for which the growth is 82.5% in the test on SK-MEL-2 melanoma; 113% in the test with SN12C renal; 80.4% in the test on UO-31 renal; 109% with TK-10 renal; 61.6% with CAKI-1 renal; 98.4% in the test on A498 renal. In addition, the growth in the test on CCRF-CEM leukemia is 26.9%; in the test with MOLT-4 leukemia it was 42%.

For the molecule `COc1nc2c(cc1S(=O)(=O)c1ccccc1)CCc1c-2cnn1-c1ccccc1Cl`, the growth is 92.2% with SK-MEL-2 melanoma; 59% with SN12C renal; 40.2% in the test on UO-31 renal; 42.2% in the test with TK-10 renal; 49.9% in the test on CAKI-1 renal; -1.8% (active) with A498 renal. For the same molecule, the growth was 60.8% with CCRF-CEM leukemia and 42.9% in the test with MOLT-4 leukemia.
